Laboratory results taken from PubChem BioAssay (NCI).
This is part of a sample that, as a whole, favours compounds with a hit. Of some 83,000 tested, about 20% had one in any assay.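 Interpretation: 100, growth as untreated; towards 0, rising growth inhibition; 0, no net growth; 0 to -100, cell death. Compounds scoring below 10 were considered active.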 The source made the active and inactive calls.

These compounds were tested on MDA-MB-468 breast (assay: NCI-60 one-dose screen, 48 h (100 = growth as untreated, 0 = no growth, -100 = all killed)). Details: 10 µM unless noted.
For `O=C(Nc1ccc(OS(=O)(=O)c2ccccc2)cc1)C1CCCCC1`, the growth was 103% (inactive).
With `COC(=O)[C@]12CC[C@@H](C)[C@H](C)[C@@H]1C1=CC[C@@H]3[C@@]4(C)C(C=O)=C[C@@](C)(COC(C)=O)[C@@H]4[C@H](O)C[C@@]3(C)[C@]1(C)CC2` the growth was -19.2% (active).
For `COC(=O)[C@@H]1CCCN1C(=O)[C@H]1CCCN1C(=O)[C@@H](Cc1c[nH]c2ccccc12)NC(=S)Nc1cc(C(F)(F)F)cc(C(F)(F)F)c1`, the growth was 29.2% (inactive).
`COc1ccccc1NC(=O)c1ccc(/C=C/C(=O)c2nccn2C)cc1` was tested, and the growth was -40.7% (active).
In the case of `Nc1ncc(-c2ccc3ncnc(Nc4cccc(Cl)c4)c3c2)cn1`, the growth is reported as -26.4% (active).
`COc1ccc(OC)c(/C=C2\Oc3cc(OCCCN4CCCC4)ccc3C2=O)c1` was tested, and the growth was 77.7% (inactive).
With `N#C/C(=C\c1ccc(C(F)(F)F)cc1)c1cc2ccccc2[nH]1` the growth was 96.9% (inactive).
For `CCCOc1cc2ccccc2cc1C(=O)Nc1nc(NC)c2c(ccc3nccc32)[nH]1`, the growth was -59.7% (active).
`COc1cc2c(cc1OC)C(CC1(O)CCCCC1)N(S(=O)(=O)c1ccc(C)cc1)CC2` (stereo not given) was tested, and the growth was 44.4% [100 µM] (inactive).
`O=C(NCCCNc1cc(-c2cn(-c3ccccc3)nc2-c2cccc(O)c2)ccn1)Nc1ccc(F)cc1` was tested, and the growth was -19.4% (active).
With `O=C1N=C(N2CCOCC2)S/C1=C\c1cn(-c2ccccc2)nc1-c1ccccc1` the growth was 83.3% (inactive).
For `Cc1nccc2c3ccc(OCc4cn(-c5ccccc5)nn4)cc3n(CCCc3ccccc3)c12`, the growth was 49% (inactive).
For `CCN(CC)Cc1cc(Nc2c3ccc(Cl)cc3nc3ccc(OC)cc23)ccc1O`, the growth was 60.5% (inactive).
With `COc1ccc(/C=C2\SC(=O)N(CN3CCN(c4cc5c(cc4F)c(=O)c(C(=O)O)cn5C4CC4)CC3)C2=O)cc1` the growth was 108% (inactive).
For `Cn1cc(-c2csc(-c3cn(CCNC(=O)OC(C)(C)C)c4ccccc34)n2)c2cccnc21`, the growth was 23.4% (inactive).
With `COc1ccc(-c2nc3sc(-c4cc(OC)c(OC)c(OC)c4)nn3c2/C=C2/C(=O)Nc3ccc(F)cc32)cc1` the growth was -65.3% (active).
In the case of `COc1ccc(-c2nocc2-c2cccs2)cc1`, the growth is reported as 97% (inactive).
For `C=C(C)[C@@H]1CC[C@]2(C(=O)N3CCN(C)CC3)CC[C@]3(C)[C@H](CC[C@@H]4[C@@]5(C)CC[C@H](OP(=O)(OCC)OCC)C(C)(C)[C@@H]5CC[C@]43C)[C@@H]12`, the growth was 76.2% (inactive).
With `COc1ccc2nc3ccccc3c(NCc3ccc(Cl)cc3)c2c1` the growth was -30.6% (active).
In the case of `COc1ccc(-c2nnc(-c3ccc4c(c3)nc(-c3ccccc3)n4C3CCCCC3)o2)cc1`, the growth is reported as 83.8% (inactive).
With `COc1cc(CN(CCC(O)N2CCCC2=O)Cc2ccc3c(c2)OCO3)cc(OC)c1OC` (stereo not given) the growth was 119% (inactive).
For `C[n+]1c(/C=C\C=C\N2CCCCC2)sc2ccccc21`, the growth was -17% (active).
With `COC(=O)/C=C1/SC(=Nc2cccc(OC)c2)N(CCc2c[nH]c3ccc(O)cc23)C1=O` the growth was 49.3% (inactive).
In the case of `COc1ccc(N2CCN(CC(=O)N3CCN(c4nnc(-c5ccccc5)c(-c5ccccc5)n4)CC3)CC2)cc1`, the growth is reported as 50.6% (inactive).
`COc1cc(/C=N/N(C)C)ccc1O` was tested, and the growth was 95.8% (inactive).
